Source: PubChem BioAssay (EPA / NIEHS)
Where a structure was tested more than once in an assay, its records may differ in their call. Active and inactive are the calls of the source. The calls were made as follows: active = hit-call score of the fitted dose curve at least 0.9, where 1 is the maximum; inactive = score below 0.9.

read-out: ABC Transporter (ABCC2), ABCC2 (gene 1244); test: LTEA_HepaRG_ABCC2: Life Technologies and Expression Analysis (LTEA) Assay for ABC Transporter (ABCC2) using HepaRG (AID 2283464); conditions: mRNA level, 48 h; actives raise or lower the signal
Procedure: LTEA_HepaRG is a cell based, multiplexed-readout assay that uses HepaRG, a human liver cell line, with measurements taken at 48 hours after chemical dosing on a 96-well plate.LTEA_HepaRG_ABCC2 is one of 102 assay component(s) measured in the LTEA HepaRG cell culture assay. It is a marker of Steatosis/NR mediated transport.Data from the assay component LTEA_HepaRG_ABCC2 was analyzed into 1 endpoint. This assay endpoint, LTEA_HepaRG_ABCC2, was analyzed with bidirectional fitting relative to DMSO as the negative control and baseline of activity. Using a type of inducible reporter, measures of mRNA induction for gain or loss-of-signal activity can be used to understand regulation of transcription factor activity. To generalize the intended target to other relatable targets, this assay endpoint is annotated to the transporter intended target family, where the subfamily is ABC transporter.
A total of 1060 chemcials from the ToxCast library were tested in eight-point concentration-response experiments. Cell culture and cytotoxicity assays were conducted at Thermo Fisher Scientific's Custom Services facility (Madison, WI). A single lot of human HepaRG cells (Thermo Fisher Scientific, Frederick, MD) was used for the cell culture experiments. 96-well format collagen type I coated plates of human HepaRG cells were prepared using established methods. Briefly, cryopreserved HepaRG cells were thawed, plated at a density of approximately 100,000 cells/well in HepaRG Thaw, Plate, and General Purpose media (HPRG770, Thermo Fisher Scientific), and incubated for 48 hours. 0.5% DMSO was selected as vehicle control to balance the requisite need of DMSO in HepaRG cultures to maintain differentiation (for example, baseline metabolism, proportions of hepatocytes vs. cholangiocytes), while enabling further hepatic receptor pathway activation (for example, PXR and CAR) in response to chemical exposure. 48 hours after plating, the culture medium was replaced with HepaRG Serum-Free Incudtion Media. Cells were exposed to each test chemical in duplicate and maintained in CO2 incubators for another 48 hours. Chemical plates were thawed to room temperature and 200x concentrations of treatment groups were prepared. 8-point conentration-reponse curves were made with the highest exposure at 100 uM, followed by half-log dilutions, all in 0.5% DMSO. Each test plate contained variouse controls, induction positive controls (1mM phenobarbital), cytotoxicity positive controls ([…] aflatoxin B1), vehicle controls (0.5% DMSO), and total lysis controls (0.5% DMSO). Cell morphology images were taken using an Essen IncuCyte FLR automated microscope, with six 96-well plates imaged in about 24 minutes. Images were captured and exported and JPEG files. Spent culture media was transfered to black-well plates for the LDH assay, and remaining media was sorted at -80 C for later use. Cells were treated with RLT buffer and frozen until shipped for gene expression analysis. Total RNA was isolated from the cell suspension in 75 uL of Buffer RLT (Qiagen, Germantown, MD 20874) by Quintiles/Expression Analysis (Durham, NC) using a custom isolation procedure. Total RNA from each plate well was transferred to a preamplification plate. Fluidigm's 96.96 Dynamic ArrayTM (Fluidigm, Amsterdam, the Netherlands) technology was used for gene expression analyses by quantitative reverse transcription polymerase chain reaction (qRT-PCR, performed by Quintiles/Expression Analysis, Durham, NC)89. Standard TaqManTM Assays (Applied Biosystems/ThermoFisher Scientific, Foster City, CA) were used to assess the expression of 93 genes selected based on their selectivity and sensitivity to important hepatic receptors known to be modulated by environmental chemicals; importance in human hepatocyte functionality; and hepatotoxicity. […]

Row | Compound | outcome | AC50
1 | ClCC(Cl)CCl | inactive | –
2 | CCC(C)(C)c1ccc(O)c(C(C)(C)CC)c1 | inactive | –
3 | COc1cc(-c2ccc(N)c(OC)c2)ccc1N | inactive | 50 µM (active)
4 | CN(C)N=O | inactive | –
5 | O=C(O)C(F)(F)C(F)(F)C(F)(F)C(F)(F)C(F)(F)C(F)(F)C(F)(F)C(F)(F)C(F)(F)C(F)(F)F | inactive | –
6 | CCN1CCC2(CC1)COc1cc3c(cc12)N(C(=O)c1ccc(-c2ccc(-c4nnc(C)o4)cc2C)cc1)CC3 | – | 18.5 µM (active)
7 | CCOP(=S)(OCC)SCSP(=S)(OCC)OCC | – | 50 µM (active)
8 | CC(C)(C)CC(C)(C)c1ccc(O)cc1 | inactive | –
9 | CC(=O)[O][Hg][c]1ccccc1 | – | 27.2 µM (active)
10 | O=C1C2(Cl)C3(Cl)C4(Cl)C(Cl)(Cl)C5(Cl)C3(Cl)C1(Cl)C5(Cl)C24Cl (configuration not stated) | – | 93.6 µM (active)
11 | CCC(=O)C(CC(C)N(C)C)(c1ccccc1)c1ccccc1 (configuration not stated) | inactive | –
12 | NC(=O)O | inactive | –
13 | CC12CC1(C)C(=O)N(c1cc(Cl)cc(Cl)c1)C2=O (configuration not stated) | inactive | –
14 | Oc1cccc2cccnc12 | inactive | –
15 | CC(C)(C)c1cc(O)ccc1O | inactive | –
16 | ClC1(Cl)C2(Cl)C3(Cl)C4(Cl)C(Cl)(Cl)C5(Cl)C3(Cl)C1(Cl)C5(Cl)C24Cl (configuration not stated) | inactive | –

Row | Compound | outcome | AC50
17 | O=C(Nc1ccc2[nH]ccc2c1)c1cc2cc(F)ccc2n1Cc1cccc(F)c1 | – | 78.2 µM (active)
18 | O=[N+]([O-])c1ccc(O)c([N+](=O)[O-])c1 | – | 13.3 µM (active)
19 | C=CC(=O)OCCCCCC(C)C | inactive | –
20 | CCCCCCCCc1ccc(O)cc1 | inactive | –
21 | C=C(C)C(=O)[O][Sn]([CH2]CCC)([CH2]CCC)[CH2]CCC | – | 3.35 µM (active)
22 | C[C@@H]1C[C@@H]([C@H](O)CC2CC(=O)NC(=O)C2)C(=O)[C@@H](C)C1 | – | 27.3 µM (active)
23 | CCOP(=S)(OCC)Oc1nc(Cl)c(Cl)cc1Cl | inactive | –
24 | Cn1sc(Cl)cc1=O | inactive | –
25 | CC(C)(c1ccccc1)c1ccc(O)c(C(C)(C)c2ccccc2)c1 | – | 12.7 µM (active)
26 | O=C(O)C(Cl)(Cl)Cl | inactive | –
27 | C[C@]12CCC(=O)C[C@@H]1CC[C@@H]1[C@@H]2CC[C@]2(C)[C@@H](O)CC[C@@H]12 | inactive | –
28 | Cc1ccccc1N | inactive | –
29 | CC(C)(OO)c1ccccc1 | inactive | –
30 | O=C(O)C(F)(F)C(F)(F)C(F)(F)C(F)(F)C(F)(F)C(F)(F)F | inactive | –
31 | O=c1[nH]c(=O)[nH]c(=O)[nH]1 | inactive | –
